# In all, about 8,300 sequences were measured (“log2 fold change of degron read counts, EGFP-low vs EGFP+ sorted cells (limma voom), compound-induced degradation”: median about -1.1, highest 2% from about 3.2 on). The list comes from a sample in which the highest values are over-represented; it also holds similar and randomly drawn sequences.
# T1: CRBN, Q96SW2
# T1 chain: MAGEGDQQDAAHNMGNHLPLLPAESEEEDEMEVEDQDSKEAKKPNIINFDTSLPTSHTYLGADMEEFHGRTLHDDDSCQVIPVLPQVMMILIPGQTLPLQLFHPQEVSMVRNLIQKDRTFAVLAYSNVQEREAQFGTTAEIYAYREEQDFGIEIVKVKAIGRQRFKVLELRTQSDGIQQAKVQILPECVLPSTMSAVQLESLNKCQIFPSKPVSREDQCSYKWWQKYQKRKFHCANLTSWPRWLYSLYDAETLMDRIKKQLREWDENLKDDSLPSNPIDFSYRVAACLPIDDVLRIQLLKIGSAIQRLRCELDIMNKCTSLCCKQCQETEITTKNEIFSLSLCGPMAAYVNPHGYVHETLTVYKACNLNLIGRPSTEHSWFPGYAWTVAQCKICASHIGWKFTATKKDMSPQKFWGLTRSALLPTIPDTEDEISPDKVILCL
# B1: 46F_47M_49E_50Q_52G_53A_54P_55F_67L_, Q9UKT9 (peptide)
# chain: FMCEQCGAPFTQKGNLLRHIKL
# B2: 46F_47T_49E_50I_52G_53H_54I_55F_67L_, Q9UKT9 (peptide)
# chain: FTCEICGHIFTQKGNLLRHIKL
# B3: 46F_47G_49D_50I_52G_53A_54N_55F_67L_, Q9UKT9 (peptide)
# chain: FGCDICGANFTQKGNLLRHIKL
# B4: 46F_47Y_49N_50Q_52G_53R_54H_55F_67L_, Q9UKT9 (peptide)
# chain: FYCNQCGRHFTQKGNLLRHIKL
# B5: 46F_47R_49N_50Q_52G_53H_54L_55F_67L_, Q9UKT9 (peptide)
# chain: FRCNQCGHLFTQKGNLLRHIKL
# B6: 46L_47F_49N_50Q_52G_53F_54A_55C_67L_, Q9UKT9 (peptide)
# chain: LFCNQCGFACTQKGNLLRHIKL
# B7: 46L_47A_49N_50Q_52G_53F_54E_55C_67L_, Q9UKT9 (peptide)
# chain: LACNQCGFECTQKGNLLRHIKL
# B8: 46F_47Y_49N_50Q_52G_53R_54L_55F_67L_, Q9UKT9 (peptide)
# chain: FYCNQCGRLFTQKGNLLRHIKL
# B9: 46F_47K_49D_50V_52G_53A_54V_55F_67L_, Q9UKT9 (peptide)
# chain: FKCDVCGAVFTQKGNLLRHIKL
# B10: 46F_47V_49D_50Q_52G_53A_54E_55F_67L_, Q9UKT9 (peptide)
# chain: FVCDQCGAEFTQKGNLLRHIKL
# B11: 46F_47C_49N_50Q_52G_53A_54S_55F_67L_, Q9UKT9 (peptide)
# chain: FCCNQCGASFTQKGNLLRHIKL
# B12: 46L_47W_49E_50I_52G_53F_54L_55C_67L_, Q9UKT9 (peptide)
# chain: LWCEICGFLCTQKGNLLRHIKL
# B13: 46F_47K_49N_50I_52G_53A_54H_55F_67L_, Q9UKT9 (peptide)
# chain: FKCNICGAHFTQKGNLLRHIKL
# B14: 46F_47C_49D_50I_52G_53A_54I_55F_67L_, Q9UKT9 (peptide)
# chain: FCCDICGAIFTQKGNLLRHIKL
# B15: 46F_47V_49P_50V_52G_53A_54I_55F_67L_, Q9UKT9 (peptide)
# chain: FVCPVCGAIFTQKGNLLRHIKL
# B16: 46F_47K_49D_50I_52G_53A_54I_55F_67L_, Q9UKT9 (peptide)
# chain: FKCDICGAIFTQKGNLLRHIKL
# B17: 46F_47F_49P_50V_52G_53A_54I_55F_67L_, Q9UKT9 (peptide)
# chain: FFCPVCGAIFTQKGNLLRHIKL
# B18: 46F_47G_49P_50V_52G_53A_54I_55F_67L_, Q9UKT9 (peptide)
# chain: FGCPVCGAIFTQKGNLLRHIKL
# B19: 46F_47Q_49D_50I_52G_53A_54I_55F_67L_, Q9UKT9 (peptide)
# chain: FQCDICGAIFTQKGNLLRHIKL
# B20: 46F_47R_49N_50V_52G_53A_54I_55F_67L_, Q9UKT9 (peptide)
# chain: FRCNVCGAIFTQKGNLLRHIKL
# B21: 46F_47R_49P_50V_52G_53A_54I_55F_67L_, Q9UKT9 (peptide)
# chain: FRCPVCGAIFTQKGNLLRHIKL
# B22: 46F_47H_49P_50V_52G_53A_54I_55F_67L_, Q9UKT9 (peptide)
# chain: FHCPVCGAIFTQKGNLLRHIKL
# B23: 46F_47Q_49N_50V_52G_53A_54I_55F_67L_, Q9UKT9 (peptide)
# chain: FQCNVCGAIFTQKGNLLRHIKL
# B24: 46F_47Q_49P_50V_52G_53A_54I_55F_67L_, Q9UKT9 (peptide)
# chain: FQCPVCGAIFTQKGNLLRHIKL
# B25: 46F_47Y_49N_50V_52G_53A_54I_55F_67L_, Q9UKT9 (peptide)
# chain: FYCNVCGAIFTQKGNLLRHIKL
# B26: 46F_47Q_49E_50Q_52G_53A_54W_55F_67L_, Q9UKT9 (peptide)
# chain: FQCEQCGAWFTQKGNLLRHIKL
# B27: 46F_47R_49D_50I_52G_53A_54H_55F_67L_, Q9UKT9 (peptide)
# chain: FRCDICGAHFTQKGNLLRHIKL
# B28: 46F_47A_49D_50V_52G_53A_54C_55F_67L_, Q9UKT9 (peptide)
# chain: FACDVCGACFTQKGNLLRHIKL
# Biological target: T1, CRBN, Q96SW2
# Assay: log2 fold change of degron read counts, EGFP-low vs EGFP+ sorted cells (limma voom), compound-induced degradation; higher = more compound-induced degradation of the degron-EGFP fusion; degrons are variants of IKZF1/3 zinc finger 2; compound dose not given here
# Settings: Jurkat, 18 h
# [1] = compound: compound 19 (5-tert-butyl-thalidomide)
# [2] = compound: compound 22 (5-morpholino-thalidomide)
# [3] = compound: compound 33 (diphenyl IMiD analogue)
# 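Also: pooled lentiviral library of zinc finger degron-EGFP fusions in mCherry-positive Jurkat cells, FACS-sorted after compound exposure, with degron abundance counted by next-generation sequencing.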
Sequence,log2 fold change of degron read counts [1],log2 fold change of degron read counts [2],log2 fold change of degron read counts [3],log2 fold change of degron read counts (compound: thalidomide)
B1,-0.389,-0.627,1.41,-0.399
B2,-2.87,-3.7,-2.68,-2.59
B3,-0.278,-0.474,0.0264,-0.564
B4,-2.11,-2.71,-2.01,-2.05
B5,-2.18,-2.82,-2.46,-2.45
B6,-0.744,-1.36,-1.06,-1.14
B7,-2.6,-2.34,-2.97,-2.24
B8,-1.45,-2.33,-2.01,-1.7
B9,-3.26,-3.42,-3.55,-2.43
B10,-3.02,-2.35,-2.96,-1.78
B11,-1.43,-1.92,-0.445,-1.53
B12,1.13,1.39,1.44,0.295
B13,-1.74,-2.18,-2.99,-1.98
B14,-0.218,0.0957,1.18,0.132
B15,-1.21,0.225,1.42,1.3
B16,-2.93,-3.42,-2.93,-2.01
B17,1.97,2.07,0.852,0.24
B18,3.73,2.12,2.5,0.899
B19,-1.32,2.34,1.7,3.47
B20,-1.97,-2.04,-0.492,-0.595
B21,-1.67,-0.943,0.606,0.832
B22,0.164,0.683,1.33,-0.0983
B23,-1.8,1.3,1.44,3.37
B24,-0.448,3.15,2.64,3.53
B25,-0.301,0.0156,-0.132,-1.44
B26,-2.85,-2.85,-1.86,-0.183
B27,-1.41,-1.53,0.162,-1.18
B28,1.83,-0.406,-0.331,-2.56

# Source: the supplement of paper PMC12645437, “Orthogonal IMiD-Degron Pairs Induce Selective Protein Degradation in Cells” (ACS Chemical Biology, 2025)
